# Laboratory results as given in PubChem BioAssay.
# Values joined by “and” are separate entries in the source; they are usually repeats but may differ in a detail not shown here. Identical values can stand only once. Records with an inconclusive call do not appear. Active and inactive are the calls of the source. Rule as the data show it, unless noted: active = inhibition above about 80%; inactive = the rest.
# What was measured:
# [1] = growth inhibition of DIPG glioma cells, dose response, cell-based, SU-DIPG-XVII, MIPE5.0, CellTiter-Glo, qHTS (AID 1347060; cut-off not given, nearly all actives have AC50 up to about 26 µM;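 as to AC50: cells exposed to compound for 48 hours before viability readout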); details: SU-DIPG-XVII viability, CellTiter-Glo ATP luminescence
# [2] = growth inhibition of DIPG glioma cells, dose response, cell-based, SU-DIPG-XIII, MIPE4.0, CellTiter-Glo, qHTS (AID 1347061; cut-off not given, nearly all actives have AC50 up to about 37 µM;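 also: cells exposed to compound for 48 hours before readout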); details: SU-DIPG-XIII viability, CellTiter-Glo ATP luminescence
# [3] = growth inhibition of DIPG glioma cells, dose response, cell-based, JHH-DIPG-1, MIPE4.0, CellTiter-Glo, qHTS (AID 1347062; cut-off not given, nearly all actives have AC50 up to about 27 µM;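 as to AC50: cells exposed to compound for two days before readout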); details: JHH-DIPG-1 viability, CellTiter-Glo ATP luminescence
# [4] = growth inhibition of DIPG glioma cells, dose response, cell-based, SU-DIPG-IV, MIPE4.0, CellTiter-Glo, qHTS (AID 1347063; cut-off not given, nearly all actives have AC50 up to about 30 µM;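 also: compound exposure lasted 48 hours before the viability readout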); details: SU-DIPG-IV viability, CellTiter-Glo ATP luminescence
# [5] = growth inhibition of DIPG glioma cells, dose response, cell-based, SU-DIPG-XIII, MIPE5.0, CellTiter-Glo, qHTS (AID 1347064; cut-off not given, nearly all actives have AC50 up to about 23 µM;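 also: cells exposed to compound for 48 hours before the viability read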); details: SU-DIPG-XIII viability, CellTiter-Glo ATP luminescence
# [6] = viability loss in pontine glioma line – cell-based, SU-DIPG-XXV, MIPE5.0, CellTiter-Glo, qHTS, dose response (AID 1347065; cut-off not given, nearly all actives have AC50 up to about 26 µM;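 also: cells exposed to compound for 48 hours before ATP readout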); details: CellTiter-Glo ATP luminescence
# [7] = JHH-DIPG-1 glioma cell viability, MIPE5.0 library, CellTiter-Glo luminescence, qHTS (AID 1347067; cut-off not given, nearly all actives have AC50 up to about 26 µM;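 also: cells exposed to compound for 48 hours before readout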); details: JHH-DIPG-1 glioma viability, CellTiter-Glo ATP luminescence
# [8] = sensitizers of A549 cells to miR-34 induction, primary screen, imaging, A549 dox-inducible miR-34, nuclei and caspase counts (AID 1347080;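 active = compounds whose cell count with miR-34 switched on is under 0.7 times the count with it off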); details: A549 miR-34 inducible, Hoechst nuclei count, 48 h
# [9] = survival rescue of mitochondrial mutant cells in low glucose, primary screen, MELAS cybrids, Rieske KO mouse fibroblasts, CellTiter-Glo (AID 1508586;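 active = mean z-score across replicates of 1.96 or higher in either the MELAS or the Rieske mutant cell line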;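 also: z relative to plate mean and SD of compound and empty wells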)
# [10] = LFS_MB_P medulloblastoma growth inhibition, cell-based, chromothripsis tumors, cisplatin or BGB combos (AID 1671449); details: LFS_MB_P medulloblastoma cells;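 also: cells exposed for 96 hours; 0% = vehicle DMSO and 100% = killing by high DMSO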
# [11] = HDN33 neuroblastoma growth inhibition, cell-based, chromothripsis tumors, cisplatin or BGB combos (AID 1671450); details: HDN33 neuroblastoma cells, stronger effect = higher value;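 also: cells exposed to compound for four days; 0% = vehicle DMSO and 100% = cell killing by high DMSO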
# [12] = ICB984 medulloblastoma cell growth inhibition, synergistic combos for chromothripsis tumors, cisplatin or BGB combos (AID 1671451; call rule not given here;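 also: cells exposed for 96 hours before readout; 0% = vehicle DMSO and 100% = killing by high DMSO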); details: ICB984 medulloblastoma cells, drug combinations, stronger effect = higher value
# [13] = HTB85 osteosarcoma cell growth inhibition, synergistic combos for chromothripsis tumors, BGB or cisplatin IC20 combos (AID 1671453); details: HTB85 osteosarcoma cells, drug combinations, stronger effect = higher value;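 also: cells exposed for 96 hours before readout; 0% = vehicle DMSO and 100% = high DMSO killing control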
# [14] = MDA-MB-436 breast carcinoma cell growth inhibition, synergistic combos for chromothripsis tumors, BGB or cisplatin combos (AID 1671458; call rule not given here;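 also: cells exposed for 96 hours; 0% = vehicle DMSO and 100% = killing by high DMSO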); details: MDA-MB-436 breast carcinoma growth inhibition, drug combinations, stronger effect = higher value
# [15] = growth inhibition of BT084 medulloblastoma cells, cell-based, ICGC_MB145, cisplatin and BGB IC40 combos (AID 1671461); details: drug combinations, stronger effect = higher value;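 also: cells exposed to drugs for 96 hours; 0% = vehicle DMSO and 100% = high DMSO full killing control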
# [16] = growth inhibition of RCMB18 medulloblastoma cells, cell-based, cisplatin and BGB IC40 combos (AID 1671462); details: stronger effect = higher value;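 also: cells exposed to compound for four days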
# [17] = SU-DIPG-XXV glioma cell viability, MIPE5.0 library, qHTS (AID 1347068; cut-off not given, nearly all actives have IC50 up to about 30 µM)
# [18] = stronger effect = lower value, cell number ratio, induced over uninduced
# [19] = measured here: relative caspase fold change +Dox/-Dox
# [20] = measured here: total cells with miR-34 induction, stronger effect = lower value
# [21] = measured here: total cells without miR-34 induction
# [22] = MELAS cybrid survival, CellTiter-Glo 48 h, stronger effect = higher value
# [23] = Rieske KO mouse fibroblast survival, CellTiter-Glo 72 h
structure (smiles),measurement,setting,value
O=C(CCCCCCNC(=O)c1cnc(N(c2ccccc2)c2ccccc2)nc1)NO,AC50,[1],7.42 µM (active)
same,AC50,[2],23.5 µM (active)
same,AC50,[3],7.43 µM (active)
same,AC50,[4],5.9 µM (active)
same,AC50,[5],4.17 µM (active)
same,AC50,[6],7.42 µM (active)
same,AC50,[7],8.33 µM (active)
same,fold change,[8]; [18],0.909 (inactive)
same,fold change,[8]; [19],0.469
same,cell count,[8]; [20],4500
same,cell count,[8]; [21],4950
same,z-score,[9]; [22],-0.658 (inactive)
same,z-score,[9]; [23],0.218
same,inhibition,"[10]; at 0.5 µM, stronger effect = higher value",-14.5% (inactive) and -5.58% (inactive)
same,inhibition,"[10]; measured here: combination with BGB IC20, at 0.005 µM",-18.6% and -24.1%
same,inhibition,"[10]; measured here: combination with BGB IC40, at 0.005 µM",-32.2% and -65.4%
same,inhibition,"[10]; measured here: combination with BGB IC40, at 0.05 µM",-41.9% and -39.4%
same,inhibition,"[10]; measured here: combination with cisplatin, at 0.5 µM, stronger effect = higher value",-7.65% and 15.8%
same,inhibition,"[10]; measured here: combination with cisplatin, at 5 µM, stronger effect = higher value",98.3% and 80%
same,inhibition,"[11]; BGB combo, at 5 µM",42.2% and -4.91%
same,inhibition,[11]; at 0.5 µM,-11.3% (inactive) and -31.5% (inactive)
same,inhibition,"[11]; cisplatin combo, at 5 µM",48.9% and 1.35%
same,inhibition,"[11]; measured here: with BGB IC20 combination, at 0.5 µM",-15.6% and -44.2%
same,inhibition,"[11]; measured here: with cisplatin IC20 combination, at 0.5 µM",-0.181% and -16.9%
same,inhibition,"[11]; single agent, at 5 µM",58.6% and 19.5%
same,inhibition,"[12]; BGB IC20 combo, at 0.005 µM",-1.95% and -4.3%
same,inhibition,"[12]; BGB IC40 combo, at 0.005 µM",-29.2% and -32%
same,inhibition,"[12]; BGB IC40 combo, at 0.05 µM",25.2% and 28%
same,inhibition,[12]; at 0.5 µM,-12.7% (inactive) and -20.3% (inactive)
same,inhibition,"[12]; cisplatin combo, at 0.05 µM",22.5% and 24.5%
same,inhibition,"[12]; cisplatin combo, at 0.5 µM",-4.11% and -25.4%
same,inhibition,"[12]; cisplatin combo, at 5 µM",-33% and -20%
same,inhibition,"[12]; measured here: 5 uM single agent, at 5 µM",-20.1% and -35.8%
same,inhibition,[13]; at 0.5 µM,-4.93% (inactive) and -17.7% (inactive)
same,inhibition,"[13]; measured here: with BGB IC20, at 0.5 µM",-15.5% and -21.9%
same,inhibition,"[13]; measured here: with BGB IC20, at 5 µM",46.8% and 4.12%
same,inhibition,"[13]; measured here: with cisplatin IC20, at 0.5 µM",14.2% and -10.7%
same,inhibition,"[13]; measured here: with cisplatin IC20, at 5 µM",38.8% and 48.3%
same,inhibition,"[13]; single agent, at 5 µM",42.9% and 23.4%
same,inhibition,[14]; at 0.5 µM,-21.3% (inactive) and -18.7% (inactive)
same,inhibition,"[14]; measured here: BGB combination, at 0.5 µM",-26.1% and -14.4%
same,inhibition,"[14]; measured here: BGB combination, at 5 µM",12.3% and 1.72%
same,inhibition,"[14]; measured here: cisplatin combination, at 0.5 µM",-29.8% and -32%
same,inhibition,"[14]; measured here: cisplatin combination, at 5 µM",9.34% and 4.42%
same,inhibition,[15]; at 0.5 µM,0.96% (inactive) and 10.8% (inactive)
same,inhibition,"[15]; cisplatin combination, at 0.5 µM",-4.86% and 4.91%
same,inhibition,"[15]; cisplatin combination, at 5 µM",90.9% and 41.3%
same,inhibition,"[15]; measured here: BGB IC40 combination 0.05 uM, at 0.05 µM",-52.6% and -17.2%
same,inhibition,"[15]; single agent, at 5 µM",58% and 51.4%
same,inhibition,[16]; at 0.5 µM,-4.02% (inactive) and 5.89% (inactive)
same,inhibition,"[16]; cisplatin combo, at 5 µM",58% and 24.2%
same,inhibition,"[16]; measured here: BGB IC40 combination, at 0.05 µM",-5.21% and -9.76%
same,inhibition,"[16]; measured here: combination with cisplatin, at 0.5 µM",7.09% and 6.01%
same,inhibition,"[16]; single agent, at 5 µM",36.2% and 26.2%
CCc1c(O)cc(O)c(C(=O)c2ccc(OCCN3CCOCC3)c(OC)c2)c1CC(=O)N(CCOC)CCOC,AC50,[1],0.235 µM (active)
same,AC50,[2],3.32 µM (active)
same,AC50,[3],0.372 µM (active)
same,AC50,[4],1.32 µM (active)
same,AC50,[5],0.833 µM (active)
same,AC50,[6],0.742 µM (active)
same,AC50,[7],0.742 µM (active)
same,outcome,[17],inactive
same,fold change,[8]; [18],1.03 (inactive)
same,fold change,[8]; [19],0.454
same,cell count,[8]; [20],3640
same,cell count,[8]; [21],3520
same,z-score,[9]; [22],-0.316 (inactive)
same,z-score,[9]; [23],0.722
CO[C@H]1/C=C/O[C@@]2(C)Oc3c(C)c(O)c4c(O)c(c(/C=N/N5CCN(C)CC5)c(O)c4c3C2=O)NC(=O)/C(C)=C\C=C\[C@H](C)[C@H](O)[C@@H](C)[C@@H](O)[C@@H](C)[C@H](OC(C)=O)[C@@H]1C,outcome,[1],inactive
same,outcome,[2],inactive
same,outcome,[3],inactive
same,outcome,[4],inactive
same,AC50,[5],20.9 µM (active)
same,outcome,[7],inactive
same,fold change,[8]; [18],0.839 (inactive) and 0.889 (inactive)
same,fold change,[8]; [19],1.31 and 1.13
same,cell count,[8]; [20],9030 and 9880
same,cell count,[8]; [21],10800 and 11100
same,z-score,[9]; [22],1.76 (inactive) and 0.859 (inactive)
same,z-score,[9]; [23],-0.112 and -0.159
